Activity calls are given as the source filed them. Rule for the calls: active = hit-call score of the fitted dose curve at least 0.9, where 1 is the maximum; inactive = score below 0.9.
Read-out: Plasminogen activator inhibitor-1 (PAI1), SERPINE1 (gene 5054)
Assay: BSK_BE3C_PAI1: BioMAP Diversity Plus: BE3C Assay for Plasminogen activator inhibitor-1 (PAI1) Biomarker Activity (AID 2283037)
Details: primary human bronchial epithelial cells; actives raise or lower the signal
Outline: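 Primary human bronchial epithelial cells (BE3C system) exposed 24 h; PAI-1 quantified by ELISA. Parallel sulforhodamine B staining of total protein flags cytotoxicity. Bidirectional fit versus DMSO.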

Structure (SMILES) | outcome | AC50
O=P(O)(O)CCCl | inactive | –
CC(C)(C)C(=O)C(Oc1ccc(Cl)cc1)n1cncn1 (configuration not stated) | inactive | –
C=C(C)CN(CC)c1c([N+](=O)[O-])cc(C(F)(F)F)cc1[N+](=O)[O-] | inactive | –
C=CCOC(=O)C(C)(C)OC(=O)c1cc(-n2c(=O)cc(C(F)(F)F)n(C)c2=O)ccc1Cl | inactive | –
CCN(CC)C(=O)C(C)Oc1cccc2ccccc12 (configuration not stated) | inactive | –
COCc1cnc(C2=NC(C)(C(C)C)C(=O)N2)c(C(=O)O)c1 (configuration not stated) | inactive | –
O=C1C2CC=CCC2C(=O)N1SC(Cl)(Cl)Cl (configuration not stated) | – | 12.4 µM (active)
CCCC(=NOCC)C1=C(O)CC(CC(C)SCC)CC1=O (configuration not stated) | inactive | –
CO/N=C(/C1=NOCCO1)c1ccccc1Oc1ncnc(Oc2ccccc2Cl)c1F | inactive | –
CC(C)Oc1cccc(NC(=O)c2ccccc2C(F)(F)F)c1 | inactive | –
CC(C)C1(C)N=C(c2ncccc2C(=O)O)NC1=O (configuration not stated) | inactive | –
COCC(=O)N(c1c(C)cccc1C)C(C)C(=O)OC (configuration not stated) | inactive | –
CC(C)N1C(=O)N(c2ccccc2)CSC1=NC(C)(C)C | inactive | –
CCNP(=S)(OC)O/C(C)=C/C(=O)OC(C)C (configuration not stated) | inactive | –
CNC(=O)Oc1cccc2ccccc12 | inactive | –

Read-out: urokinase plasminogen activator (uPA), PLAU (gene 5328)
Assay: BSK_BE3C_uPA: BioMAP Diversity Plus: BE3C Assay for urokinase plasminogen activator (uPA) Biomarker Activity (AID 2283038);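 for outcome: uPA protein level quantified by ELISA in cell cultures; uPA read one day after compound addition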
Details: primary human bronchial epithelial cells; actives raise or lower the signal
Outline: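 ELISA read-out of uPA in human lung primary bronchial epithelial cultures, 24 h post-dosing. Gain or loss of signal fitted bidirectionally relative to DMSO baseline; cytotoxicity checked in parallel cultures via SRB total protein stain.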

Structure (SMILES) | outcome | AC50
Cc1c(COC(=O)[C@@H]2[C@H](/C=C(\Cl)C(F)(F)F)C2(C)C)cccc1-c1ccccc1 | inactive | –
O=c1n(Cl)c(=O)n(Cl)c(=O)n1Cl | inactive | –
CC1(C)CCC(=Cc2ccc(Cl)cc2)C1(O)Cn1cncn1 (configuration not stated) | inactive | –
COC(=O)N(C(=O)N1CO[C@@]2(C(=O)OC)Cc3cc(Cl)ccc3C2=N1)c1ccc(OC(F)(F)F)cc1 | inactive | –
CC1(C)CON(Cc2ccccc2Cl)C1=O | inactive | –
Cn1c(-c2ccccc2)cc(-c2ccccc2)[n+]1C | inactive | –
COC(=O)NC(=S)Nc1ccccc1NC(=S)NC(=O)OC | inactive | –
N#CN=C1SCCN1Cc1ccc(Cl)nc1 | inactive | –
CS(=O)(=O)c1cc(C(F)(F)F)ccc1C(=O)c1cnoc1C1CC1 | inactive | –
COP(=S)(OC)SCn1nnc2ccccc2c1=O | inactive | –
CCSC(=O)N1CCCCCC1 | inactive | –
O=C(O)c1c(Cl)ccc2cc(Cl)cnc12 | inactive | –
CCCCOCN(C(=O)CCl)c1c(CC)cccc1CC | – | 31.4 µM (active)
CC(C)N1C(=O)c2ccccc2NS1(=O)=O | inactive | –
CCCCC(O)(Cn1cncn1)c1ccc(Cl)cc1Cl (configuration not stated) | inactive | –
COCC(C)N(C(=O)CCl)c1c(C)csc1C (configuration not stated) | inactive | –
CC1(C)C(C=C(Cl)Cl)C1C(=O)OC(C#N)c1cccc(Oc2ccccc2)c1 (configuration not stated) | inactive | –
CCOP(=S)(OCC)Oc1nc(Cl)n(C(C)C)n1 | inactive | –

Structure (SMILES) | outcome | AC50
COP(=O)(OC)O/C(C)=C/C(=O)N(C)C | inactive | –
CCN(CC)c1nc(C)cc(OP(=S)(OC)OC)n1 | inactive | –
Cc1cc(C)nc(Nc2ccccc2)n1 | inactive | –
O=P(O)(O)CCCl | inactive | –
CC(C)(C)C(=O)C(Oc1ccc(Cl)cc1)n1cncn1 (configuration not stated) | inactive | –
C=C(C)CN(CC)c1c([N+](=O)[O-])cc(C(F)(F)F)cc1[N+](=O)[O-] | inactive | –
C=CCOC(=O)C(C)(C)OC(=O)c1cc(-n2c(=O)cc(C(F)(F)F)n(C)c2=O)ccc1Cl | inactive | –
CCN(CC)C(=O)C(C)Oc1cccc2ccccc12 (configuration not stated) | inactive | –
COCc1cnc(C2=NC(C)(C(C)C)C(=O)N2)c(C(=O)O)c1 (configuration not stated) | inactive | –
O=C1C2CC=CCC2C(=O)N1SC(Cl)(Cl)Cl (configuration not stated) | – | 11.5 µM (active)
CCCC(=NOCC)C1=C(O)CC(CC(C)SCC)CC1=O (configuration not stated) | inactive | –
CO/N=C(/C1=NOCCO1)c1ccccc1Oc1ncnc(Oc2ccccc2Cl)c1F | inactive | –
CC(C)Oc1cccc(NC(=O)c2ccccc2C(F)(F)F)c1 | inactive | –
CC(C)C1(C)N=C(c2ncccc2C(=O)O)NC1=O (configuration not stated) | inactive | –
COCC(=O)N(c1c(C)cccc1C)C(C)C(=O)OC (configuration not stated) | inactive | –
CC(C)N1C(=O)N(c2ccccc2)CSC1=NC(C)(C)C | inactive | –
CCNP(=S)(OC)O/C(C)=C/C(=O)OC(C)C (configuration not stated) | inactive | –
CNC(=O)Oc1cccc2ccccc12 | inactive | –

Read-out: Urokinase-type plasminogen activator receptor (uPAR), PLAUR (gene 5329)
Assay: BSK_BE3C_uPAR: BioMAP Diversity Plus: BE3C Assay for Urokinase-type plasminogen activator receptor (uPAR) Biomarker Activity (AID 2283039);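 for outcome: uPAR protein level measured by ELISA on the cells; cells exposed to compound for one day before measurement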
Details: primary human bronchial epithelial cells; actives raise or lower the signal
Outline: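 Primary human bronchial epithelial cells dosed for 24 h; uPAR quantified by ELISA with bidirectional fitting against DMSO. Overt cytotoxicity assessed in parallel cultures by SRB total-protein staining (0.1% SRB, 560 nm).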

Structure (SMILES) | outcome | AC50
Cc1c(COC(=O)[C@@H]2[C@H](/C=C(\Cl)C(F)(F)F)C2(C)C)cccc1-c1ccccc1 | inactive | –
O=c1n(Cl)c(=O)n(Cl)c(=O)n1Cl | inactive | –
CC1(C)CCC(=Cc2ccc(Cl)cc2)C1(O)Cn1cncn1 (configuration not stated) | inactive | –
COC(=O)N(C(=O)N1CO[C@@]2(C(=O)OC)Cc3cc(Cl)ccc3C2=N1)c1ccc(OC(F)(F)F)cc1 | inactive | –
CC1(C)CON(Cc2ccccc2Cl)C1=O | inactive | –
Cn1c(-c2ccccc2)cc(-c2ccccc2)[n+]1C | inactive | –
COC(=O)NC(=S)Nc1ccccc1NC(=S)NC(=O)OC | – | 1.46 µM (active)
N#CN=C1SCCN1Cc1ccc(Cl)nc1 | inactive | –
CS(=O)(=O)c1cc(C(F)(F)F)ccc1C(=O)c1cnoc1C1CC1 | inactive | –
COP(=S)(OC)SCn1nnc2ccccc2c1=O | inactive | –
CCSC(=O)N1CCCCCC1 | inactive | –
O=C(O)c1c(Cl)ccc2cc(Cl)cnc12 | inactive | –
CCCCOCN(C(=O)CCl)c1c(CC)cccc1CC | – | 32.2 µM (active)
CC(C)N1C(=O)c2ccccc2NS1(=O)=O | inactive | –
CCCCC(O)(Cn1cncn1)c1ccc(Cl)cc1Cl (configuration not stated) | inactive | –
COCC(C)N(C(=O)CCl)c1c(C)csc1C (configuration not stated) | inactive | –
CC1(C)C(C=C(Cl)Cl)C1C(=O)OC(C#N)c1cccc(Oc2ccccc2)c1 (configuration not stated) | inactive | –
CCOP(=S)(OCC)Oc1nc(Cl)n(C(C)C)n1 | inactive | –

Structure (SMILES) | outcome | AC50
COP(=O)(OC)O/C(C)=C/C(=O)N(C)C | inactive | –
CCN(CC)c1nc(C)cc(OP(=S)(OC)OC)n1 | inactive | –
Cc1cc(C)nc(Nc2ccccc2)n1 | inactive | –
O=P(O)(O)CCCl | inactive | –
CC(C)(C)C(=O)C(Oc1ccc(Cl)cc1)n1cncn1 (configuration not stated) | inactive | –
C=C(C)CN(CC)c1c([N+](=O)[O-])cc(C(F)(F)F)cc1[N+](=O)[O-] | inactive | –
C=CCOC(=O)C(C)(C)OC(=O)c1cc(-n2c(=O)cc(C(F)(F)F)n(C)c2=O)ccc1Cl | inactive | –
CCN(CC)C(=O)C(C)Oc1cccc2ccccc12 (configuration not stated) | inactive | –
COCc1cnc(C2=NC(C)(C(C)C)C(=O)N2)c(C(=O)O)c1 (configuration not stated) | inactive | –
O=C1C2CC=CCC2C(=O)N1SC(Cl)(Cl)Cl (configuration not stated) | inactive | –
CCCC(=NOCC)C1=C(O)CC(CC(C)SCC)CC1=O (configuration not stated) | inactive | –
CO/N=C(/C1=NOCCO1)c1ccccc1Oc1ncnc(Oc2ccccc2Cl)c1F | inactive | –
CC(C)Oc1cccc(NC(=O)c2ccccc2C(F)(F)F)c1 | inactive | –
CC(C)C1(C)N=C(c2ncccc2C(=O)O)NC1=O (configuration not stated) | inactive | –
COCC(=O)N(c1c(C)cccc1C)C(C)C(=O)OC (configuration not stated) | inactive | –
CC(C)N1C(=O)N(c2ccccc2)CSC1=NC(C)(C)C | – | 33.7 µM (active)
CCNP(=S)(OC)O/C(C)=C/C(=O)OC(C)C (configuration not stated) | inactive | –
CNC(=O)Oc1cccc2ccccc12 | inactive | –
